According to PMC5540273 (PLoS ONE, 2017):

Columns and labels:
Details in all cases: concentration: 1 μM, replicates: in singlicate; n = 1
ACVR1B = tested on: ACVR1B
ACVR1 = tested on: ACVR1
ACVR2A = tested on: ACVR2A
ACVR2B = tested on: ACVR2B
ACVRL1 = tested on: ACVRL1
ADCK3 = tested on: T1, ADCK3
T1 construct: gene CABC1

ADCK4 = tested on: ADCK4
AKT1 = tested on: AKT1
AKT2 = tested on: AKT2
AKT3 = tested on: AKT3
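Further: KINOMEscan kinase panel screen.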

Structure (SMILES)	%Inh (ACVR1B)	%Inh (ACVR1)	%Inh (ACVR2A)	%Inh (ACVR2B)	%Inh (ACVRL1)	%Inh (ADCK3)	%Inh (ADCK4)	%Inh (AKT1)	%Inh (AKT2)	%Inh (AKT3)
Nc1nc(-c2ccccc2F)c(-c2ccnc3ccccc23)s1 [GW560459]	0%	6%	0%	0%	0%	0%	22%	0%	0%	0%
CCn1c(-c2nonc2N)nc2ccccc21 [SB-693162/GW549034]	1%	0%	0%	0%	0%	4%	0%	0%	1%	0%
Nc1nc(N)c2nc(-c3ccccc3)[nH]c2n1 [SKF-12778]	18%	6%	27%	26%	3%	0%	22%	15%	8%	15%
CCS(=O)c1ccc(-c2coc3ccc(-c4nnc(C)o4)cc23)cc1 (centres unmarked)	0%	5%	0%	0%	6%	5%	0%	0%	0%	0%
O=C1NC(=O)C(c2ccccc2)=C1Nc1cccc(O)c1 [SB-390534]	0%	22%	0%	0%	0%	0%	0%	0%	0%	0%
COc1cccc(C2=C(N(C)c3ccccc3)C(=O)NC2=O)c1 [SB-334865]	0%	28%	0%	3%	0%	4%	21%	0%	13%	0%
Cl.c1ccc(Cn2cnc3cc(Nc4ncnc5ccccc45)ccc32)cc1 [GW272142]	0%	17%	0%	2%	0%	13%	34%	0%	3%	0%
Cc1nn2c(=O)cc(N3CCOCC3)nc2n1Cc1cccc(Cl)c1Cl [GSK2342769]	0%	12%	0%	0%	42%	10%	4%	0%	14%	0%
O=C(Nc1n[nH]c2nc(-c3ccccc3)c(Cl)cc12)C1CC1 [SB-734909]	7%	0%	7%	8%	0%	0%	0%	0%	0%	0%
Cc1nc(N(C)[C@H]2CN(C(=O)CC#N)CC[C@H]2C)c2cc[nH]c2n1	8%	8%	15%	0%	5%	0%	0%	0%	1%	3%
COc1cc(OC)cc(-c2cc3cnc(N)nc3nc2NC(=O)NC(C)(C)C)c1	10%	0%	0%	0%	0%	0%	0%	4%	11%	24%
COC(=O)c1c(-c2ccccc2)c2cc(C)ccc2c(=O)n1Cc1ccccc1	0%	0%	7%	0%	0%	0%	0%	0%	3%	0%
CCn1c(-c2ccoc2)nc2cnccc21 [SB-733887]	0%	15%	0%	18%	0%	10%	20%	0%	14%	0%
COc1cc2nccc(Nc3ccc(OCc4ccc(NC(C)=O)cc4)cc3)c2cc1OC.Cl [GW440135]	0%	25%	0%	1%	4%	15%	23%	6%	0%	0%
COc1ccc(-c2cc3c(C)nc(N)nc3n([C@H]3CC[C@H](OCCO)CC3)c2=O)cn1	9%	4%	0%	0%	0%	0%	0%	6%	0%	1%
Cc1nnc(-c2ccc(C)c(-c3ccc(C(=O)O)cc3)c2)o1 [GW608005]	0%	4%	0%	0%	0%	0%	0%	0%	6%	0%
CN1C(=O)C(Nc2ccccc2)=C(c2ccccc2)C1=O [SB-300079]	8%	0%	0%	0%	0%	0%	25%	0%	0%	0%
